# Calls of active or inactive are those of the source.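 The calls were made as follows, unless noted: active = compounds whose cell count with miR-34 switched on is under 0.7 times the count with it off; inactive = the rest.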
# Legend:
# [1] = viability loss with induced miR-34 in A549 – imaging, A549 dox-inducible miR-34, nuclei and caspase counts, primary screen (AID 1347080); conditions: A549 miR-34 inducible, Hoechst nuclei count, 48 h
# [2] = MELAS cybrid and Rieske KO viability enhancers – cell-based, MELAS cybrids, Rieske KO mouse fibroblasts, CellTiter-Glo, primary screen (AID 1508586;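 active = mean z-score across replicates of 1.96 or higher in either the MELAS or the Rieske mutant cell line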;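 also: z relative to plate mean and SD of compound and empty wells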); conditions: low glucose
# [3] = stronger effect = lower value, cell number ratio, induced over uninduced
# [4] = measured here: relative caspase fold change +Dox/-Dox
# [5] = measured here: total cells with miR-34 induction, stronger effect = lower value
# [6] = measured here: total cells without miR-34 induction
# [7] = MELAS cybrid survival, CellTiter-Glo 48 h, stronger effect = higher value
# [8] = Rieske KO mouse fibroblast survival, CellTiter-Glo 72 h
# Also: test concentration not given here.
SMILES,"fold change [1, 3]","fold change [1, 4]","cell count [1, 5]","cell count [1, 6]","z-score [2, 7]","z-score [2, 8]"
C[C@@H]1COc2c(N3CCN(C)CC3)c(F)cc3c(=O)c(C(=O)O)cn1c23,0.906 (inactive),0.634,8330,9190,-0.0742 (inactive),0.213
C#C[C@@]1(O)CC[C@H]2[C@@H]3CCc4cc(OC)ccc4[C@@H]3CC[C@@]21C,0.921 (inactive),0.824,7730,8400,-0.343 (inactive),0.814
O=C1NC(=O)C(=Cc2ccc3c(c2)OC(F)(F)O3)S1,0.912 (inactive),0.633,8930,9790,-0.318 (inactive),-0.248
CC(=O)c1cc([N+](=O)[O-])c(Sc2cccc(Cl)c2Cl)s1,0.882 (inactive),0.345,7980,9050,-0.31 (inactive),0.849
O=C(CS(=O)Cc1ccco1)NCC=CCOc1cc(CN2CCCCC2)ccn1 (centres undefined),0.878 (inactive),0.735,8120,9240,-0.242 (inactive),-0.613
CCOc1ccccc1OC(c1ccccc1)[C@H]1CNCCO1 (some centres undefined),0.858 (inactive),1.73,8800,10300,-0.71 (inactive),-0.166
CNc1nc(Nc2cn(C(C)(C)C#N)nc2C)ncc1C(F)(F)F,0.858 (inactive),0.457,7920,9230,-0.302 (inactive),0.79
CCC1OC(=O)CC(O)C(C)C(OC2OC(C)C(O)C(N(C)C)C2O)C(CCN2CC(C)CC(C)C2)CC(C)C(=O)C=CC(C)=CC1COC1OC(C)C(O)C(OC)C1OC (centres undefined),0.924 (inactive),0.808,8240,8920,-0.194 (inactive),-0.165
C#C[C@@]1(O)CC[C@H]2[C@@H]3CCc4cc(O)ccc4[C@@H]3CC[C@@]21C,0.952 (inactive),0.969,6120,6420,0.773 (inactive),0.776
CCc1c(Cl)c(O)c(Cl)c(O)c1C(=O)OC1C(C)OC(OCC2=CC=CCC(O)C(C)=CC(CC)C(O[C@@H]3OC(C)(C)C(OC(=O)C(C)C)C(O)C3O)C(C)=CC(C)=CC[C@H](C(C)O)OC2=O)C(OC)C1O (some centres undefined),0.841 (inactive),0.698,6980,8290,-0.301 (inactive),-0.0909
Cc1nc(NC(=O)N2CCCC2C(N)=O)sc1-c1csc(C(C)(C)C)n1 (centres undefined),0.968 (inactive),0.607,6880,7100,-0.368 (inactive),0.104
CCN(C)C(=O)Oc1cccc(C(C)N(C)C)c1 (centres undefined),0.91 (inactive),0.79,8110,8910,-0.173 (inactive),0.451
C=C1c2cccc(O)c2C(O)=C2C(=O)[C@]3(O)C(O)=C(C(N)=O)C(=O)C(N(C)C)[C@@H]3C(O)[C@H]12 (some centres undefined),0.858 (inactive),1.09,7630,8890,5.63 (active),0.965
C[C@@]12CCC3=C4CCC(=O)C=C4CC[C@H]3[C@@H]1CC[C@@]2(O)CC#N,0.908 (inactive),0.868,7270,8010,-0.385 (inactive),0.301
O=C(CCc1ccc(O)cc1)c1c(O)cc(O)cc1OC1OC(CO)C(O)C(O)C1O (centres undefined),0.988 (inactive),0.673,10200,10400,-0.378 (inactive),0.518
CC(C)CN(C[C@H](O)[C@@H](Cc1ccccc1)NC(=O)O[C@@H]1CO[C@H]2OCC[C@H]21)S(=O)(=O)c1ccc(N)cc1,0.938 (inactive),0.791,7440,7930,-0.364 (inactive),0.28
C=C(C)C1CC[C@]2(C(=O)O)CC[C@]3(C)[C@H](CC[C@@H]4[C@@]5(C)CCC(O)C(C)(C)[C@@H]5CC[C@]43C)[C@@H]12 (some centres undefined),0.87 (inactive),0.918,6780,7790,-0.0804 (inactive),-0.141
CCCC(=O)Nc1cccc(NC(=O)c2ccccc2Br)c1,0.957 (inactive),0.928,7570,7910,-0.112 (inactive),-0.0371
Cc1cccc(C)c1OCC(=O)NC(Cc1ccccc1)C(O)CC(Cc1ccccc1)NC(=O)C(C(C)C)N1CCCNC1=O (centres undefined),1 (inactive),0.797,6290,6270,-0.513 (inactive),0.0231
COc1cc(CCc2cc(NC(=O)c3ccc(N4CC(C)NC(C)C4)cc3)n[nH]2)cc(OC)c1 (centres undefined),0.767 (inactive),0.948,4590,5980,-0.509 (inactive),-1.9
CC(OC1OCCN(Cc2nn(P(=O)(O)O)c(=O)[nH]2)C1c1ccc(F)cc1)c1cc(C(F)(F)F)cc(C(F)(F)F)c1 (centres undefined),1.01 (inactive),0.443,5980,5920,-0.192 (inactive),-0.0927
CC(NC(=O)C(C#N)=Cc1cccc(Br)n1)c1ccccc1 (centres undefined),1.21 (inactive),0.817,1620,1340,0.502 (inactive),0.371

SMILES,"fold change [1, 3]","fold change [1, 4]","cell count [1, 5]","cell count [1, 6]","z-score [2, 7]","z-score [2, 8]"
CN(CC1COCCO1)S(=O)(=O)Nc1ccc2ccc3ncc(-c4cnn(C)c4)cc3c(=O)c2c1 (centres undefined),0.745 (inactive),1.24,3290,4410,4.55 (active),2.15
Cc1cc(CS(=O)(=O)c2ccccc2)cc(OCc2ccc(CN3CCCC3CO)cc2)c1 (centres undefined),0.932 (inactive),0.28,7820,8380,0.0407 (inactive),0.831
c1ccc(NCc2ccc(CNc3ccccn3)cc2)nc1,0.944 (inactive),0.525,7360,7790,-0.161 (inactive),-0.0229
O=C1C(Cc2ccc(O)cc2)N2C(=O)CCN(C(=O)NCc3ccccc3)[C@H]2CN1Cc1cccc2ccccc12 (some centres undefined),1.06 (inactive),0.528,2850,2690,-0.585 (inactive),-0.172
CC1C[C@H]2[C@@H]3CCC4=CC(=O)C=C[C@]4(C)[C@@H]3C(=O)C[C@]2(C)[C@]1(O)C(=O)CO (some centres undefined),1.57 (inactive),0.521,7500,4760,-0.4 (inactive),0.152
OCc1ccccc1OC1OC(CO)C(O)C(O)C1O (centres undefined),0.944 (inactive),0.784,9350,9900,-0.348 (inactive),0.733
CC(=O)O[C@@]1(C(C)=O)CC[C@H]2[C@@H]3C=C(Cl)C4=CC(=O)C5CC5[C@]4(C)[C@@H]3CC[C@@]21C (some centres undefined),0.94 (inactive),0.713,7720,8210,-0.351 (inactive),0.528
CC1CN(CC(=O)Nc2ccc3c(c2)Cc2cccc(-c4cc(=O)cc(N5CCOCC5)o4)c2S3)CC(C)O1 (centres undefined),0.994 (inactive),1.1,5760,5800,2.51 (active),1.29
Cc1nc(Nc2n[nH]c3c2CN(C(=O)NC(CN(C)C)c2ccccc2)C3(C)C)c2sccc2n1 (centres undefined),1.06 (inactive),0.274,1510,1420,0.106 (inactive),-7.7
COc1ccc(S(=O)(=O)N(C(C)=O)c2ccccc2C=Cc2cc[n+]([O-])cc2)cc1,1.18 (inactive),0.723,1240,1050,0.938 (inactive),-0.247
COc1ccc2cc1Oc1ccc(cc1)CC1c3cc(c(OC)cc3CCN1C)Oc1c(OC)c(OC)cc3c1C(C2)N(C)CC3 (centres undefined),0.908 (inactive),0.992,6590,7260,-0.603 (inactive),-0.273
C=C1C(=O)OC2C=C(C)CCC=C(C)CCC12 (centres undefined),0.92 (inactive),0.847,7130,7760,-0.398 (inactive),-0.0875
CC(C)OC(=O)OCOP(=O)(COC(C)Cn1cnc2c(N)ncnc21)OCOC(=O)OC(C)C (centres undefined),0.941 (inactive),0.831,7870,8370,-0.399 (inactive),0.463
COc1cccc2c1C(=O)c1c(O)c3c(c(O)c1C2=O)C[C@@](O)(C(=O)CO)C[C@@H]3OC1CC(N)C(OC2CCCCO2)C(C)O1 (some centres undefined),1.07 (inactive),1.21,1240,1150,3.19 (active),-0.724
CC1C[C@H]2[C@@H]3CC(F)C4=CC(=O)C=C[C@]4(C)[C@]3(F)C(O)C[C@]2(C)[C@@]1(O)C(=O)CO (some centres undefined),0.843 (inactive),1.01,4530,5380,-0.358 (inactive),-0.303
O=C(O)C(Cc1ccccc1[N+](=O)[O-])=NNC1=NC(c2ccc(Cl)c(Cl)c2)CS1 (centres undefined),0.88 (inactive),0.284,6240,7100,-0.273 (inactive),0.221
CS(=O)(=O)c1ccc(C(O)C(CO)NC(=O)C(Cl)Cl)cc1 (centres undefined),0.959 (inactive),1.06,8650,9010,-0.348 (inactive),0.589
N=c1ccn2c(n1)OC1C(O)C(CO)OC12 (centres undefined),1.07 (inactive),0.814,2350,2200,0.074 (inactive),0.000793
COC(=O)NC(C)CNc1nccc(-c2cn(C(C)C)nc2-c2cc(Cl)cc(NS(C)(=O)=O)c2F)n1 (centres undefined),0.982 (inactive),0.272,5200,5290,0.61 (inactive),1.4
CN1CCC(NC(=O)c2cc(-c3c(O)cc(O)cc3Oc3ccc([N+](=O)[O-])cc3)on2)CC1,1.08 (inactive),0.376,2520,2330,2.88 (active),-1.28
CC(C)CC(CC(=O)NO)C(=O)NC(Cc1ccc2ccccc2c1)C(=O)NC(C)C(=O)NCCN (centres undefined),0.928 (inactive),0.561,8260,8900,-0.492 (inactive),-0.379
O=C(c1ccccc1)c1ccc2nc(NC(=O)c3csc(C4CCN(c5ncnc6ccsc56)CC4)n3)[nH]c2c1,1.1 (inactive),0.341,2690,2460,-0.654 (inactive),-0.043

# Reference: PubChem BioAssay
